Results filed as inconclusive are left out. Calls of active or inactive are those of the source. Unless noted, calls come from the whole dose curve.
Columns and labels:
[1] = molecular target: Peroxisome proliferator-activated receptor delta (Homo sapiens) (UniProt Q03181); experiment: qHTS assay to identify small molecule agonists of the peroxisome proliferator-activated receptor delta (PPARd) signaling pathway (AID 743212)
How it was run: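 GeneBLAzer PPARd UAS-bla HEK293H cells (beta-lactamase reporter under UAS control), plated and rested 5 h at 37 C, then exposed to compounds in DMSO at 37 C; LiveBLAzer B/G FRET substrate added, 2 h room temperature, fluorescence read.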

[2] = qHTS assay to identify small molecule antagonists of the peroxisome proliferator-activated receptor delta (PPARd) signaling pathway - cell viability counter screen (AID 743213; active = well fitted curve in the direction sought with a large enough effect in the repeat runs; an effect the other way counts as inactive or inconclusive; note: nearly all actives have a fitted effect of over 50% in size)
How it was run: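 HEK293H cells with the PPARd UAS-bla reporter, co-treated 17 h at 37 C with compounds and L165041 (300 nM final), were lysed with CellTiter-Glo. Luminescence indicated viable cell content.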

[3] = molecular target: Bile acid receptor (Homo sapiens) (UniProt Q96RI1); experiment: qHTS assay to identify small molecule antagonists of the farnesoid-X-receptor (FXR) signaling pathway (AID 743217; active = well fitted inhibition curve with a large enough effect in the signal ratio in the repeat runs, not every such curve was filed as active; the % refers to the signal ratio)
How it was run: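 HEK 293T FXR-UAS-bla, 5000 cells/well; compound + CDCA 50 uM final; 16 h, 37 °C; B/G FRET substrate 2 h RT; fluorescence.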

[4] = qHTS assay to identify small molecule agonists of the farnesoid-X-receptor (FXR) signaling pathway - cell viability counter screen (AID 743218; active = well fitted curve in the direction sought with a large enough effect in the repeat runs; an effect the other way counts as inactive or inconclusive; note: nearly all actives have a fitted effect of over 45% in size)
How it was run: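 HEK 293T FXR-bla cells; 5 h pre-incubation, 16 h compound exposure at 37 C; LiveBLAzer substrate 2 h RT, then CellTiter-Glo 30 min RT, luminescence.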

[5] = molecular target: Bile acid receptor (Homo sapiens) (UniProt Q96RI1); experiment: qHTS assay to identify small molecule agonists of the farnesoid-X-receptor (FXR) signaling pathway (AID 743220; active = well fitted activation curve with a large enough effect in the signal ratio in the repeat runs, not every such curve was filed as active; the % refers to the signal ratio)
How it was run: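 Beta-lactamase reporter under UAS control in GeneBLAzer FXR HEK 293T cells (5000/well) measured with LiveBLAzer FRET substrate after 2 h at room temperature. Compound exposure lasted 16 h at 37C.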

[6] = qHTS assay to identify small molecule antagonists of the farnesoid-X-receptor (FXR) signaling pathway - cell viability counter screen (AID 743221; active = well fitted cell-killing curve with a large enough effect in the repeat runs, not every such curve was filed as active; note: nearly all actives have a fitted effect of over 50% in size)
How it was run: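 CellTiter-Glo, 30 min RT, luminescence; same wells as the LiveBLAzer FRET read. Cells: FXR-UAS-bla HEK 293T. Treatment: compound with chenodeoxycholic acid 50 uM final, 16 h at 37 C.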

[7] = molecular target: Vitamin D3 receptor (Homo sapiens) (UniProt P11473); experiment: qHTS assay to identify small molecule agonists of the vitamin D receptor (VDR) signaling pathway (AID 743222)
How it was run: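 VDR-bla cells, 2,000/well; 4 h preincubation 37C; cpd (DMSO) 16 h; LiveBLAzer B/G substrate 2 h RT; fluorescence intensity read.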

[8] = molecular target: Vitamin D3 receptor (Homo sapiens) (UniProt P11473); experiment: qHTS assay to identify small molecule antagonists of the vitamin D receptor (VDR) signaling pathway (AID 743223; active = well fitted inhibition curve with a large enough effect in the signal ratio in the repeat runs, not every such curve was filed as active; the % refers to the signal ratio)
How it was run: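 After VDR-bla cells are plated and left 4 h at 37C, DMSO-dissolved compounds and 3 nM (final) calcitriol agonist are added. Incubation continues 16 h at 37C; FRET beta-lactamase substrate then develops 2 h at room temperature.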

[9] = qHTS assay to identify small molecule agonists of the vitamin D receptor (VDR) signaling pathway - cell viability counter screen (AID 743224; active = well fitted curve in the direction sought with a large enough effect in the repeat runs; an effect the other way counts as inactive or inconclusive; note: series mostly up to about 63 µM; nearly all actives have a fitted effect of over 50% in size)
How it was run: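 Luminescence from CellTiter-Glo, read after 30 min at room temperature, reports viability of VDR-bla cells treated with compounds for 16 h at 37C in the wells used for the beta-lactamase FRET read.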

[10] = qHTS assay to identify small molecule antagonists of the vitamin D receptor (VDR) signaling pathway - cell viability counter screen (AID 743225; active = well fitted curve in the direction sought with a large enough effect in the repeat runs; an effect the other way counts as inactive or inconclusive; note: nearly all actives have a fitted effect of over 50% in size)
How it was run: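 Cytotoxicity toward the VDR-bla HEK 293T line was scored by ATP-based CellTiter-Glo luminescence, read in the wells already used for the beta-lactamase readout after 16 h compound treatment under 3 nM 1-alpha,25-dihydroxyvitamin D3 stimulation.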

[11] = qHTS assay to identify small molecule agonists of the NFkB signaling pathway - cell viability counter screen (AID 1159515); note: series mostly up to about 61 µM; nearly all actives have a fitted effect of over 55% in size
How it was run: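 Luminescence from CellTiter-Glo (30 min, room temperature) gives viability, measured in the same wells as the beta-lactamase reporter read. Cells were NFkB-bla ME-180, 2,000 per well, treated 5 hr with compounds.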

[12] = qHTS assay to identify small molecule agonists of the endoplasmic reticulum stress response signaling pathway (AID 1159516; active = well fitted activation curve with a large enough effect in the signal ratio in the repeat runs, not every such curve was filed as active; the % refers to the signal ratio)
How it was run: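 Read-out is beta-lactamase cleavage of a FRET substrate (405 nm excitation; 460 and 530 nm emissions) in ESRE-bla HeLa cells after a 5 hr compound exposure at 37 C. Substrate incubation ran 2 hr at room temperature.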

[13] = qHTS assay to identify small molecule agonists of the endoplasmic reticulum stress response signaling pathway - cell viability counter screen (AID 1159517)
How it was run: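 Luminescence readout: CellTiter-Glo, 30 min RT, same wells as the ESRE-bla reporter read. HeLa ESRE-bla, 1,500 cells/well, o/n 37 C; cpd 5 hr 37 C/5% CO2.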

[14] = qHTS assay to identify small molecule antagonists of the retinoid-related orphan receptor gamma (ROR-gamma) signaling pathway - cell viability counter screen (AID 1159520; active = well fitted curve in the direction sought with a large enough effect in the repeat runs; an effect the other way counts as inactive or inconclusive; note: nearly all actives have a fitted effect of over 50% in size)
How it was run: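 Tet-on ROR gamma CHO cells (1,000/well) were plated 4 hr, given compounds in DMSO for 2 hr at 37 C, then induced with 1 uM final doxycycline for 16 hr. Viability was read as ATP by CellTiter-Glo luminescence after 30 min.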

[15] = molecular target: Nuclear receptor ROR-gamma (Homo sapiens) (UniProt P51449); experiment: qHTS assay to identify small molecule antagonists of the retinoid-related orphan receptor gamma (ROR-gamma) signaling pathway (AID 1159521; active = well fitted curve in the direction sought with a large enough effect in the repeat runs; an effect the other way counts as inactive or inconclusive)
How it was run: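 Readout: ONE-Glo luciferase luminescence, 30 min at room temperature. System: Tet-on RORγ CHO, RORE-LUC. Sequence: compound 2 h, doxycycline 1 uM final, 16 h at 37 C.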

[16] = qHTS assay to identify small molecule agonists of the AP-1 signaling pathway - cell viability counter screen (AID 1159525); note: nearly all actives have a fitted effect of over 55% in size
How it was run: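 ME-180 AP-1-bla, 2500 cells/well, Opti-MEM + 0.5% dialyzed FBS; overnight 37 °C; cpd 15-pt titration, 5 h 37 °C; CellTiter-Glo 30 min RT; luminescence read; normalised to TOAB and DMSO controls.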

[17] = qHTS assay to identify small molecule agonists of the AP-1 signaling pathway (AID 1159526)
[18] = molecular target: Retinoic acid receptor RXR-alpha (Homo sapiens) (UniProt P19793); experiment: qHTS assay to identify small molecule agonists of the RXR signaling pathway (AID 1159527); note: nearly all actives have a fitted effect of over 35% in size
How it was run: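 Reporter activation is measured as beta-lactamase activity via FRET substrate cleavage (emission 460/530 nm) in HEK 293T cells expressing an RXR-alpha-driven bla construct, following 16 hr compound exposure at 37 C.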

[19] = qHTS assay to identify small molecule agonists of the RXR signaling pathway - cell viability counter screen (AID 1159529; active = well fitted curve in the direction sought with a large enough effect in the repeat runs; an effect the other way counts as inactive or inconclusive)
How it was run: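 Tox21 10K compounds were tested for cytotoxicity against GeneBLAzer RXR-alpha HEK 293T cells grown in 2% charcoal-stripped FBS. Exposure lasted 16 hr at 37 C, 5% CO2; viability read by CellTiter-Glo luminescence.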

[20] = molecular target: Peroxisome proliferator-activated receptor delta (Homo sapiens) (UniProt Q03181); experiment: qHTS assay to identify small molecule antagonists of the peroxisome proliferator-activated receptor delta (PPARd) signaling pathway (AID 743215; active = well fitted inhibition curve with a large enough effect in the signal ratio in the repeat runs, not every such curve was filed as active; the % refers to the signal ratio;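 note: cells stimulated with agonist L165041 at 300 nM final during compound exposure; series mostly up to about 62 µM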)
How it was run: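 Read-out is beta-lactamase FRET fluorescence, measured 2 h after substrate addition at room temperature. Beforehand, UAS-bla HEK293H cells carrying the PPARd reporter were exposed to compounds with L165041 at 300 nM final for 17 h at 37 C.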

Measured: Potency

Vitamin D3 receptor (Homo sapiens), sequence (P11473 whole entry, looked up): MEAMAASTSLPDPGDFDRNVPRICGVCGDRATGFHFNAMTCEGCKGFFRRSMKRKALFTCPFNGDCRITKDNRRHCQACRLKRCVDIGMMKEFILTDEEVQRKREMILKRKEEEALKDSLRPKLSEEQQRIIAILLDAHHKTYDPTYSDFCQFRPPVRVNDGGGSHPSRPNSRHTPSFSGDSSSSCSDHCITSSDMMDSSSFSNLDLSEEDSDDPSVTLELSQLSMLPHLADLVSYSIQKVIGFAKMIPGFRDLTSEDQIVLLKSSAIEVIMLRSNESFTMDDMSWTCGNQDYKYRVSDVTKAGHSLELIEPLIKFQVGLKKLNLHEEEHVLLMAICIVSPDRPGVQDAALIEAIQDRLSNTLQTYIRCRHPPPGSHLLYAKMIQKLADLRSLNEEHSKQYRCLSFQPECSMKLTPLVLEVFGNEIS
Bile acid receptor (Homo sapiens), sequence (Q96RI1 whole entry, looked up): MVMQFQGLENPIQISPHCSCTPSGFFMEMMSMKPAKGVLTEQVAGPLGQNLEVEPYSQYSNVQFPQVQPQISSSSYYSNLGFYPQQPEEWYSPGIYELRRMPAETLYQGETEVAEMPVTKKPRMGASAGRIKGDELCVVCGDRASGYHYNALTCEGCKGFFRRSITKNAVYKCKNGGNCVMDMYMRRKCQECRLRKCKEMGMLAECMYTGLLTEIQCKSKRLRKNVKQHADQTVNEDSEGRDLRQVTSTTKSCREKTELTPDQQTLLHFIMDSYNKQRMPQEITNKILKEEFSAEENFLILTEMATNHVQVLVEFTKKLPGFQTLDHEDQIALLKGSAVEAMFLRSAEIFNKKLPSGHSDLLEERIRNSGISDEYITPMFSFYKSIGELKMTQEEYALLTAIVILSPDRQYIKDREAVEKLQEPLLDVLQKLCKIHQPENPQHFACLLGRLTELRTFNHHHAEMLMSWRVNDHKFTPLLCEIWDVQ
Retinoic acid receptor RXR-alpha (Homo sapiens), sequence (P19793 whole entry, looked up): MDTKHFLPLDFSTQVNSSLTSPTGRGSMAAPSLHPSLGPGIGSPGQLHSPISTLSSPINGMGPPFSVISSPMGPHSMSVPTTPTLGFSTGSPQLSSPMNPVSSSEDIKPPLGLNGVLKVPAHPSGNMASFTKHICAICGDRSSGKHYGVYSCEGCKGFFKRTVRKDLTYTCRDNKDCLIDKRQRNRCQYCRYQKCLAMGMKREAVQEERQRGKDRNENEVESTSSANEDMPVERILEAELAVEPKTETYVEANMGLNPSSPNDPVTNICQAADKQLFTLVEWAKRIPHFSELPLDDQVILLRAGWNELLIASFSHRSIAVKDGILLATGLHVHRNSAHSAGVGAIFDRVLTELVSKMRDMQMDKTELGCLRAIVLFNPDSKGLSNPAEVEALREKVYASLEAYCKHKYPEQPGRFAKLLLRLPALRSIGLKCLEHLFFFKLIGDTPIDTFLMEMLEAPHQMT
Peroxisome proliferator-activated receptor delta (Homo sapiens), sequence (Q03181 whole entry, looked up): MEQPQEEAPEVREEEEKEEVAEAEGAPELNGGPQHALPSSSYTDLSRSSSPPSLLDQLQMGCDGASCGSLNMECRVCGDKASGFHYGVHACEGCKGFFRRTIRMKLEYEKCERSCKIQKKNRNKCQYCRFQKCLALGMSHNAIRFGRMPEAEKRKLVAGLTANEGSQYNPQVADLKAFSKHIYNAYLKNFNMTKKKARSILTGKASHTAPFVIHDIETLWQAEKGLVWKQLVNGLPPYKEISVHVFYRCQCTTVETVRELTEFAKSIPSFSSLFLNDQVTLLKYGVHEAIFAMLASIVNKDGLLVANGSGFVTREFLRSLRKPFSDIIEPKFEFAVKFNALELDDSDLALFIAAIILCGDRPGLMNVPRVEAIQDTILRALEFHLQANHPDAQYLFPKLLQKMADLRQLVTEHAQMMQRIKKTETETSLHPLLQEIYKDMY

CC(=O)c1ccc2ccc3ccccc3c2c1
not listed: [20]
inactive: all other assays above

CCC(C)c1nccnc1OC (centres undefined)
not listed: [2] | [10]
inactive: all other assays above

CCCC(=O)OC
not listed: [1] | [3] | [5] | [20]
inactive: all other assays above

CCOC(=O)[C@H](CCc1ccccc1)N[C@H]1CS[C@H](c2cccs2)CN(CC(=O)O)C1=O
not listed: [3] | [5] | [6] | [7] | [8]
inactive: all other assays above

CC(=O)Nc1ccc(S(=O)(=O)Nc2cc(C)on2)cc1
not listed: [20]
inactive: all other assays above

Cc1cccc(N)n1
not listed: [2] | [5] | [8] | [20]
inactive: all other assays above

C[Si](C)(C)O[Si](O)(O)O
not listed: [7] | [9] | [10] | [20]
inactive: all other assays above

CC(C)=CCC/C(C)=C\C#N
not listed: [1] | [3] | [20]
inactive: all other assays above

CCO[Si](CC(C)C)(OCC)OCC
not listed: [2] | [9] | [10]
inactive: all other assays above

O=C(O)COc1ccc2ccccc2c1
not listed: [1] | [20]
inactive: all other assays above

Cc1ccc2cccnc2c1
not listed: [1] | [8] | [10] | [20]
inactive: all other assays above

Nc1nc(Cl)cc(Cl)n1
not listed: [1] | [8]
inactive: all other assays above

Cc1cc2c(cc1CC(=O)c1sccc1S(=O)(=O)Nc1onc(C)c1Cl)OCO2
not listed: [2] | [3] | [5] | [7] | [10] | [20]
inactive: all other assays above
